Screening results: PubChem, The Scripps Research Institute Molecular Screening Center
An excerpt weighted towards active compounds, which were near 1.1% of everything screened.
NR5A2 inv ag: LRH-1 (NR5A2) inverse agonists, primary screen, cell-based, luminescence, HEK293T, StAR-luciferase reporter | Nuclear receptor subfamily 5 group A member 2 (Homo sapiens), O00482 | LRH-1 transfected, 24 h | inhibition, % at 3.6 µM | 0.13% of 360,000 active;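 active means inhibition above the mean inhibition of all tested compounds plus 3 SD, cut at about 73% in these data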
SRC3 inh: SRC3 coactivator transcriptional activity inhibitors, primary screen, cell-based, luminescence. HEK293 GAL4-SRC3 luciferase reporter. inhibition, % at 3.6 µM. 0.17% of 360,000 active;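 active means inhibition above a per-campaign cutoff, the mean of all compounds plus 3 SD, cut at about 60% in these data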;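 further: higher means less SRC3-driven luciferase light from the GAL4 reporter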
GalR3 antagonist: GalR3 antagonists in HEK293 cells, primary screen, cell-based, fluorescence readout. Galanin receptor type 3 (Homo sapiens), O60755. HEK293 GalR3-CNG cAMP membrane potential fluorescence; galR3 body fused to GalR1 C-terminus. inhibition, % at 3 µM. 0.44% of 360,000 active;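 active means inhibition above the screen-wide average plus 3 SD, cut at about 13% in these data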;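 further: forskolin and galanin both at EC90 stimulate the cells; cAMP rise reported by CNG channel membrane potential dye signal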
Target sequence (O60755 1-299 limits assumed): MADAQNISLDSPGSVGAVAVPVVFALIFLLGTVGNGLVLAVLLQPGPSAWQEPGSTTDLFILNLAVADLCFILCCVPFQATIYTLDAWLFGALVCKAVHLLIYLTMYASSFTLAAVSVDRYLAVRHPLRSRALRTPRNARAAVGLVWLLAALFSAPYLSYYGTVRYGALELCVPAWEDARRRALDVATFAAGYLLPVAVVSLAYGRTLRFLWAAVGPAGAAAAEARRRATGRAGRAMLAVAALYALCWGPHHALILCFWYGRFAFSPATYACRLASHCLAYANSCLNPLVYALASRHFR
NCOA1 inh: SRC1 coactivator transcriptional activity inhibitors, primary screen, cell-based, luminescence | 0.12% of 360,000 active | Nuclear receptor coactivator 1 (Homo sapiens), Q15788 | AID 588354, 2011 | inhibition, % at 3.6 µM | HEK293 GAL4-SRC1 luciferase reporter;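 active means inhibition above the campaign mean plus 3 SD, with each screening campaign given its own cutoff, cut at about 60% in these data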
NCOA2 inhibitor: inhibition of GAL4-SRC2 driven luciferase reporter, primary screen, SRC2 inhibitor project, cell-based, luminescence; 0.17% of 370,000 active; inhibition, % at 9 µM; AID 651957, 2012; Nuclear receptor coactivator 2 (Homo sapiens), Q15596; HEK293 GAL4-SRC2 luciferase reporter;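 active means inhibition above the mean inhibition of all tested compounds plus 3 SD, set per campaign, cut at about 52% in these data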
NR2F2 inh: NR2F2 transcriptional activity inhibitors, primary screen, cell-based, luciferase reporter, HEK293T, luminescence | HEK293T NGFI-A luciferase reporter | inhibition, % at 8.6 µM | 0.7% of 370,000 active | COUP transcription factor 2 (Homo sapiens), P24468;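 active means inhibition above a per-plate cutoff, mean inhibition of test wells between control levels plus 3 SD, cut at about 38% in these data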;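 further: cells cotransfected with COUP-TFII expression vector driving the NGFI-A reporter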
Target sequence (P24468 whole entry, looked up): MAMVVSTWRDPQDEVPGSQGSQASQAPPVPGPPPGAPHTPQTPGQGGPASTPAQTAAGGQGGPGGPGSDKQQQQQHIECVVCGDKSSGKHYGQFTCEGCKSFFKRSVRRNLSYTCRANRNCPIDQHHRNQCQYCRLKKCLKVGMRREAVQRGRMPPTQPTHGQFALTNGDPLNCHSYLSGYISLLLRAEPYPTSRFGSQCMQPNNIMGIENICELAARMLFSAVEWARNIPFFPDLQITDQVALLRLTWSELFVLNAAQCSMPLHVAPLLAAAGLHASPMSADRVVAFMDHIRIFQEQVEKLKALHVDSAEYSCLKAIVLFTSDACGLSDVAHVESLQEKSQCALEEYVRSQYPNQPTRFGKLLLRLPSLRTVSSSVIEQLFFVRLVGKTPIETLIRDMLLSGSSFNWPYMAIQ
VP16 Luc counter: Gal4-VP16 luciferase reporter inhibitors, counter-screen for COUP-TFII antagonist project, cell-based, luminescence, HEK293; shares compounds with NR2F2 inh; 25% of 2,500 active; AID 687007, 2013; inhibition, % at 8.5 µM; in the data active means inhibition above about 13%
COUP-TFII conf: NR2F2 transcriptional activity inhibitors, confirmation, cell-based, luciferase reporter, HEK293, triplicate; inhibition, % at 8.5 µM; HEK293 NGFI-A luciferase reporter, luminescence; 45% of 2,500 active; shares compounds with NR2F2 inh;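 active means mean inhibition over three repeats above a set limit taken from the earlier primary screen, cut at about 38% in these data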
Large screens that a line does not name were inactive (follow-up assays come after a bar, where shown); ! = not confirmed by another sample.

Cc1ccccc1CS(=O)(=O)Cc1ccc(C(=O)Nc2ccc(F)cc2)o1	NR2F2 inh 53 (no result: NR5A2 inv ag, SRC3 inh, GalR3 antagonist, NCOA1 inh) | VP16 Luc counter inactive | COUP-TFII conf inactive
O=C(C1CCCN(S(=O)(=O)c2ccc(Br)s2)C1)N1CCN(Cc2ccccc2)CC1 (configuration not stated)	none (no result: NR5A2 inv ag, SRC3 inh, GalR3 antagonist, NCOA1 inh)
Cc1ccc(C(=O)N2CCN(c3ccc(F)cc3)CC2)cc1S(=O)(=O)N1CCCCC1	NR2F2 inh 49 | VP16 Luc counter inactive | COUP-TFII conf inactive
O=C(C1CC1)N1CCN(c2ccc(F)cc2)CC1	none
CCOC(=O)c1ccc(N=CC2=C(O)CC(C)(C)CC2=O)cc1	none
COC[C@@H](OC(C)=O)[C@H]1OCc2ccccc2[C@@H]1/C=C/c1ccccc1	none (no result: NR5A2 inv ag, SRC3 inh, GalR3 antagonist, NCOA1 inh)
O=C(O)CCCCCN1C(=O)CSC1=S	NCOA2 inhibitor 81, NR2F2 inh 45 | VP16 Luc counter inactive | COUP-TFII conf inactive
COc1cc(F)ccc1CN1CCC(C(=O)Nc2ccc(Oc3ccccc3)nc2)CC1	NR2F2 inh 40 | VP16 Luc counter inactive | COUP-TFII conf inactive
CC(=O)NCCCc1nc2ccccc2n1Cc1cc(C)ccc1C	none
O=C(OCc1ccccc1)N1CCC2CC1c1ccc(N3CCN(Cc4ccccc4)CC3)cc12 (configuration not stated)	none (no result: NR5A2 inv ag, SRC3 inh, NCOA1 inh)
O=C(N[C@H]1C[C@@H]2O[C@H](CO)CC[C@@H]2O[C@@H]1CCc1ccc(-c2cccnc2)cc1)c1cccc(F)c1	none (no result: NR5A2 inv ag, SRC3 inh, GalR3 antagonist, NCOA1 inh)
CCN(C(=O)C1CCN(c2nc(-c3ccc(OC)cc3)no2)CC1)c1ccc(OC)cc1	NR2F2 inh 52.4 (no result: GalR3 antagonist) | VP16 Luc counter inactive | COUP-TFII conf inactive
NC(=O)[C@@H]1CC2(CC(c3cccc(NC(=O)COc4ccc(Cl)cc4)c3)=NO2)CN1C(=O)COc1ccc(Cl)cc1 (some centres not stated)	NR2F2 inh 45 | VP16 Luc counter inactive | COUP-TFII conf inactive
COc1ccc(C=Nn2c(-c3ccccc3F)n[nH]c2=S)cc1OCc1ccccc1	none (no result: NR5A2 inv ag, SRC3 inh, GalR3 antagonist, NCOA1 inh)
OC(c1ccc(-c2ccccc2)cc1)c1ncc(-c2ccccc2)[nH]1 (configuration not stated)	NR2F2 inh 57 | VP16 Luc counter inactive | COUP-TFII conf inactive
CCc1[nH]nc2c1C(c1cccnc1)C(C#N)=C(N)O2 (configuration not stated)	none
CC(C)NC(=O)C1(C)CCCCN1Cc1ccc(OCc2ccccc2)cc1 (configuration not stated)	NR2F2 inh 41 | VP16 Luc counter inactive | COUP-TFII conf inactive
COc1ccc(COC(=O)C2=C(C)NC(=O)NC2c2ccc(F)cc2)cc1 (configuration not stated)	NR2F2 inh 39 | VP16 Luc counter inactive | COUP-TFII conf inactive
CCOC(=O)C1=C(C)N(Cc2ccccc2)C(=O)NC1c1ccccc1OS(=O)(=O)c1ccccc1[N+](=O)[O-] (configuration not stated)	NR2F2 inh 47 | VP16 Luc counter inactive | COUP-TFII conf inactive
COc1ccc(C2CCc3cc4c(cc3C2=NOC(C)=O)OCO4)cc1OC (configuration not stated)	NR2F2 inh 44 | VP16 Luc counter inactive | COUP-TFII conf inactive
C[C@H]1[C@H](NC(=O)c2ccc(Cl)c(Cl)c2)CC[C@@]23CCCN2C(=O)CCC[C@@H]13	none (no result: NR5A2 inv ag, SRC3 inh, GalR3 antagonist, NCOA1 inh, NCOA2 inhibitor)
Cc1ccc(-n2ncc3c(SCc4cccc(C)c4)ncnc32)cc1	none
Cc1cccc(Oc2cc(NC(=O)c3ccccc3)cc([N+](=O)[O-])c2)c1	NR2F2 inh 50 | VP16 Luc counter inactive | COUP-TFII conf inactive
CC(=O)Nc1ccc(Nc2cc(C)nc3c(-c4ccccc4)cnn23)cc1	NR2F2 inh 42 | VP16 Luc counter inactive | COUP-TFII conf 43
COc1ccc(C(C(=O)NC2CCCCC2)N(C(=O)CCl)c2ccc(OC)cc2)cc1 (configuration not stated)	none (no result: GalR3 antagonist, NCOA2 inhibitor, NR2F2 inh)
CC(C)CCNc1nc(N)c([N+](=O)[O-])c(N2CCCCCC2)n1	NR2F2 inh 40.9 | VP16 Luc counter inactive | COUP-TFII conf inactive
O=C(c1c(F)cccc1F)N1CCC(Oc2cccnc2)CC1	none (no result: NR5A2 inv ag, SRC3 inh, GalR3 antagonist, NCOA1 inh)
CC(C)CNc1ncnc2c1ncn2[C@H]1CN(Cc2ccncc2)C[C@@H](CO)O1	none
Cc1cccc(-c2nc(CN3CCCC(C(=O)NC4CCCC4)C3)c(C)o2)c1 (configuration not stated)	none
COc1ccc2c(c1)[C@@]1(NCCc3c1[nH]c1ccc(OC)cc31)C(=O)N2	none (no result: NR5A2 inv ag, SRC3 inh, GalR3 antagonist, NCOA1 inh)
CC(C)Nc1ncnc2c1ncn2[C@H]1CN(Cc2ccc(-c3ccccc3)cc2)C[C@@H](CO)O1	NR2F2 inh 49 | VP16 Luc counter inactive | COUP-TFII conf inactive
C/C(=C\c1ccccc1F)C(=O)c1c(C)cc(C)[nH]c1=O	none
CCOc1ccc(-n2c(SCC(=O)Nc3ccccc3-c3ccccc3)nnc2-c2ccncc2)cc1	none (no result: NR5A2 inv ag, SRC3 inh, GalR3 antagonist, NCOA1 inh)
O=C(OC1CCOC1=O)c1cc(Cl)ccc1[N+](=O)[O-] (configuration not stated)	none
Cc1ccc(S(=O)(=O)N2CCCC2C(=O)N2CCc3ccccc3C2)cc1C (configuration not stated)	none (no result: NR5A2 inv ag, SRC3 inh, GalR3 antagonist, NCOA1 inh)
CC(=O)c1cc(-c2ccc(-c3ccccc3)c(F)c2)c(=O)n2c1CCC2	none (no result: NR5A2 inv ag, SRC3 inh, GalR3 antagonist, NCOA1 inh)
Cc1ccc(-n2c(COc3ccccc3)nnc2SCC(=O)Nc2ccccc2-c2ccccc2)cc1	none (no result: NR5A2 inv ag, SRC3 inh, GalR3 antagonist, NCOA1 inh)
Cc1ccc(Oc2cc([N+](=O)[O-])cc3c2C(=O)Nc2ccccc2O3)cc1	NR2F2 inh 38.0 | VP16 Luc counter inactive | COUP-TFII conf inactive
CCCOc1ccc(/C=N/Nc2ccccc2[N+](=O)[O-])c(O)c1	NR2F2 inh 44 | VP16 Luc counter inactive | COUP-TFII conf 46
O=C(CSc1nc2sc3c(c2c(=O)n1-c1ccc(Cl)cc1)CCC3)Nc1ccc(C(=O)O)cc1	none (no result: NR5A2 inv ag, SRC3 inh, GalR3 antagonist, NCOA1 inh)
CSc1ccccc1CNc1nc(NCC2CC2)nc2ccsc12	NR2F2 inh 52.8 | VP16 Luc counter inactive | COUP-TFII conf inactive
O=C(N/N=C/c1sc(N2CCOCC2)nc1-c1ccccc1)c1cccc(S(=O)(=O)N2CCOCC2)c1	NR5A2 inv ag 75, SRC3 inh 72, NCOA1 inh 66, NR2F2 inh 54 | VP16 Luc counter inactive | COUP-TFII conf 50
COc1cccc(CN(C)C(=O)c2cccc(S(=O)(=O)N3CCN(c4ccccc4)CC3)c2)c1OC	NR2F2 inh 52 | VP16 Luc counter inactive | COUP-TFII conf inactive
COc1ccc(NS(=O)(=O)c2cccc(C(=O)OCC(=O)N3CCN(c4ccc(OC)cc4)CC3)c2)cc1	NR2F2 inh 39 | VP16 Luc counter inactive | COUP-TFII conf inactive
